Screening results: PubChem, National Center for Advancing Translational Sciences (NCATS)
Compounds with a hit are over-represented: about 5.4% of the library has one in this group of screens.
ALOX12 inhib: inhibitors of human 12-lipoxygenase (ALOX12). P18054. purified 12-hLO, xylenol orange hydroperoxide absorbance. Potency, µM (titrated, usually from 57.1 µM), usual class: inhibitors. actives 0.12% (n = 150,000). AID 1452; also: nearly all actives have a fitted effect of over 55% in size
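Lipoxygenase turnover measured by absorbance at 573 and 405 nm after Fe-XO development. Human 12hLO 150 nM, arachidonate 40 uM, pH 7.0 Hepes buffer with detergent; 15 min compound preincubation, 30 min reaction.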
15-hLO-2 inh: blocks human 15-lipoxygenase 2 activity. O15296. purified 15hLO-2, xylenol orange hydroperoxide absorbance. Potency, µM (highest dose often 57.1 µM), hits mostly inhibitors. actives 0.56% (n = 110,000). AID 881; also: nearly all actives have a fitted effect of over 60% in size
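Screening format was qHTS against 50 nM purified 15hLO-2 in Hepes pH 7.5 with detergent. Activity follows hydroperoxide formation from 45 uM arachidonic acid, measured as 573:405 nm absorbance ratio of the ferric-xylenol orange complex.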
PNC assembly inh: blocks assembly of the perinucleolar compartment; PC3M PTB-GFP, PNC prevalence imaging, 16 h; active compounds read low; actives 3.1% (n = 140,000); activity change (PNC), negative = inhibition, % at 10 µM; AID 2417;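 active = readout at or below -70, meaning at least 70% loss of cells showing the perinucleolar compartment, a nuclear body marking cancer cells; inconclusive = readout between -30 and a set limit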
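PC3M cells stably expressing PTB-GFP, 750–1000 cells/well, treated 16 h at 37 °C with compound (23 nl of library stock), in duplicate. After paraformaldehyde fixation and Hoechst stain, imaged at 20x; PNC prevalence scored by image analysis.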
IMPase inh: membrane-permeable compound that blocks inositol monophosphatase. P97697. CHO-M1 cells, IP1 accumulation, HTRF TR-FRET ratio. inhibition (IP1 accumulation), % at 46.1 µM. 120,000 tested, under 10 active; active = well fitted curve in the direction sought with a large enough effect in the signal ratio, not every such curve was filed as active; inconclusive = small, poorly fitted or top-dose-only effect, or a change in a side signal; inactive = no such curve, though single readings can be large or run the other way; the % refers to the signal ratio;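 also: cells stimulated with carbachol in lithium chloride buffer; higher means more IMPase inhibition seen as more IP1 and lower FRET ratio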
Target sequence (P97697 whole entry, looked up): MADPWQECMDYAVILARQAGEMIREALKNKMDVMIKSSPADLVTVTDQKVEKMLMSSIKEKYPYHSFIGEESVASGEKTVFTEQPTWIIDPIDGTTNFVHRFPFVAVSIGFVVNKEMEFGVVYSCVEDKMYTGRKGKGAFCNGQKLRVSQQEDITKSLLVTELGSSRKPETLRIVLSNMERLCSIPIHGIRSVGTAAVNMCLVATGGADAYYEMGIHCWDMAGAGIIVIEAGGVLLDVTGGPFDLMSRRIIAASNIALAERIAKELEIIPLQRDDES
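Carbachol-driven Gq signalling in CHO-M1 cells (2000/well) generates IP1. Compounds that block IMPase raise IP1 and so reduce the FRET signal from Eu-anti-IP1 and d2-IP1 after a 10 min room-temperature lysis.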
IMPase Li inh: membrane-permeable IMPase blocker, potentiated with lithium; actives 0.35% (n = 210,000); Potency, µM (doses to about 59.4 µM), most hits filed as inhibitors; CHO-M1 cells, IP1 TR-FRET (IP-One), carbachol + lithium; AID 1457;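 also: IP1 builds up when IMPase is blocked and the TR-FRET signal falls; nearly all actives have a fitted effect of over 50% in size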
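Concentration–response in CHO-M1 cells, lithium-potentiated; 30 min at 37C. IP1 detected by competitive TR-FRET after 10 min lysis at RT. Hill-fitted AC50.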
HPGD inh: blocks human HPGD enzyme activity | actives 4.3% (n = 150,000) | P15428 | purified HPGD, NADH fluorescence kinetic, PGE2 substrate | Potency, µM, hits mostly inhibitors; active = well fitted inhibition curve with a large enough effect, not every such curve was filed as active; inconclusive = small, poorly fitted or top-dose-only effect, or another doubt; inactive = no such curve, though single readings can be large or run the other way
Target sequence (P15428 whole entry, looked up): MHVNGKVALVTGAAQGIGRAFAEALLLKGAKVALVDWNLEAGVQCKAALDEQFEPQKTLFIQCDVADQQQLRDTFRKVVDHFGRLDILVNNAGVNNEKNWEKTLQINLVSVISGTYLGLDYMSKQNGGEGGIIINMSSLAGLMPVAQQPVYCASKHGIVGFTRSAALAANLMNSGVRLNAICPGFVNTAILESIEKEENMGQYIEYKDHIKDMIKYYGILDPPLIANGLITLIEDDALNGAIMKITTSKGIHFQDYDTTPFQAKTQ
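20 nM HPGD preincubated 15 min at room temperature with compound in 50 mM Tris-HCl pH 8, 0.01% Tween 20. Started with 1 mM NAD+ and 30 uM prostaglandin E2; NADH fluorescence (360/450 nm) read 5 times over 30-s intervals, last minus first.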
Of the large screens only hits and unclear results are named; the others gave an inactive call. Unless noted, calls follow the shape of the dose curve; as a rule, active = well fitted curve in the direction sought with a large enough effect; inconclusive = small, poorly fitted or top-dose-only effect, or another doubt; inactive = no such curve, though single readings can be large; an effect the other way counts as inactive or inconclusive.

CC1CCN(C(=S)c2ccc([N+](=O)[O-])cc2)CC1	HPGD inh 22µM (no result: 15-hLO-2 inh)
COCCNC(=O)c1ccc(N(C)S(=O)(=O)c2ccc(OC)c(OC)c2)cc1	HPGD inh 6.31µM (no result: 15-hLO-2 inh)
COc1cccc(N=Nc2c(=O)[nH]n3c(=O)cc(C)[nH]c23)c1	IMPase inh inconclusive, HPGD inh 14µM
CN(C)c1ccc(-c2nc3ccccn3c2/N=C/c2ccc(Br)cc2)cc1	PNC assembly inh -112 (no result: 15-hLO-2 inh, IMPase inh)
O=C(CCCCn1c(=S)[nH]c2ccsc2c1=O)NCc1ccco1	HPGD inh 14µM (no result: 15-hLO-2 inh)
CCOc1cc(/C=C/C(=O)O)ccc1OCc1ccccc1	none (no result: ALOX12 inhib, 15-hLO-2 inh, PNC assembly inh, IMPase inh, HPGD inh)
Cc1ccc(-c2ccc(/C=N/N3C(=O)C4C5C=CC(C6CC56)C4C3=O)o2)c([N+](=O)[O-])c1 (stereo not given)	HPGD inh 13µM
O=C(Nc1ccc2c(c1)CCC2)c1ccccc1	none (no result: 15-hLO-2 inh)
CCC[C@@H]1C[C@@]1(CCC)C(NC(=O)c1ccccc1)c1cccc(Cl)c1 (stereo not given in full)	none (no result: PNC assembly inh, IMPase inh)
CCS(=O)(=O)Nc1ccc(C(=O)OC)cc1	HPGD inh 14µM
O=C(O)CCCc1ccc2ccc3ccccc3c2c1	none (no result: PNC assembly inh, IMPase inh)
CCN1CN(Cc2ccco2)CNC1=S	PNC assembly inh -82 (no result: 15-hLO-2 inh, IMPase inh)
COc1cccc(OCc2ccc(C(=O)NCC3CCCO3)cc2)c1 (stereo not given)	HPGD inh 10µM (no result: 15-hLO-2 inh, IMPase inh)
Cc1onc(-c2ccccc2Cl)c1C(=O)NC(=S)NCC(=O)c1ccccc1	IMPase Li inh 10µM (no result: ALOX12 inhib, 15-hLO-2 inh, PNC assembly inh, IMPase inh, HPGD inh)
CCCCc1c2ccccc2nc2[nH]c3ccccc3c12	none (no result: PNC assembly inh, IMPase inh)
O=C(NNC(=S)Nc1ccc(F)cc1)C1CC1c1ccc(Cl)cc1 (stereo not given)	HPGD inh 16µM (no result: 15-hLO-2 inh, IMPase inh)
CCCOc1ccccc1N1C(=O)CC(N(O)c2ccccc2)C1=O (stereo not given)	none (no result: ALOX12 inhib, 15-hLO-2 inh, PNC assembly inh, IMPase inh, HPGD inh)
CCCSc1nnc2c(n1)OC(c1sccc1C)Nc1ccccc1-2 (stereo not given)	none (no result: ALOX12 inhib, 15-hLO-2 inh, PNC assembly inh, IMPase Li inh, HPGD inh)
CC(=O)N1CCN(c2ccc(NCc3cccs3)cc2)CC1	ALOX12 inhib inconclusive, 15-hLO-2 inh 25.1µM
N#C/C(=N\Nc1ccccc1F)C(=N)N1CCCCC1	PNC assembly inh -85 (no result: 15-hLO-2 inh)
C[C@@H]1CC2(OC(O)[C@]3(C)O[C@H]23)O[C@H]2C[C@@]3(C)[C@@H]4CC[C@H]5C(C)(C)C(O[C@@H]6OC[C@@H](O)[C@H](O)[C@H]6O)CC[C@@]56C[C@@]46CC[C@]3(C)[C@@H]12 (stereo not given in full)	none (no result: PNC assembly inh, IMPase inh)
CCOCCn1cnc2sc(C(=O)Nc3nc(C)c(C(=O)OCC)s3)c(C)c2c1=O	PNC assembly inh -82
Cc1ccc2[nH]c(=O)c(CN(C(=O)c3cccs3)c3ccccc3)cc2c1	PNC assembly inh -85, IMPase Li inh inconclusive (no result: 15-hLO-2 inh)
Cc1cccc(NC(=O)C2CCN(S(=O)(=O)c3ccc(F)cc3)CC2)c1C	none (no result: ALOX12 inhib, 15-hLO-2 inh, PNC assembly inh, IMPase Li inh, HPGD inh)
CC1CCCN(CCOc2ccc(Br)cc2)C1 (stereo not given)	none (no result: 15-hLO-2 inh, IMPase inh)
Cc1cccc2sc(NC(=O)c3ccc(NS(=O)(=O)c4cccs4)cc3)nc12	PNC assembly inh -84, HPGD inh inconclusive (no result: 15-hLO-2 inh, IMPase inh)
CCCCN(C)C(=O)c1sc2ncn(CC)c(=O)c2c1C	HPGD inh 16µM
CCOc1ccc(Cc2nc(N)nc(N)n2)cc1	PNC assembly inh -100.0 (no result: 15-hLO-2 inh)
CCOC(=O)CCNCC1COc2ccccc2O1 (stereo not given)	PNC assembly inh -92
O=C(CCCn1c(=S)[nH]c2ccsc2c1=O)NCc1ccco1	none (no result: 15-hLO-2 inh)
COc1ccc(S(=O)(=O)/N=C2/NC(=O)/C(=C/c3ccco3)S2)cc1	HPGD inh inconclusive (no result: 15-hLO-2 inh, IMPase inh)
CS(=O)(=O)N1CCN(c2nc3ccccc3s2)CC1	none
C[C@@]12CC[C@@H]3[C@H](CCC4=CC(=O)CC[C@]43C)[C@@H]1CC[C@@H]2C(=O)COS(=O)(=O)c1ccc(Br)cc1	none (no result: PNC assembly inh, IMPase inh)
COC/C=C/C1=CC2=CC(=O)C(C)(OC(=O)c3cnc4ccccc4n3)C(=O)C2=CN1Cc1ccc2c(c1)OCO2 (stereo not given)	none (no result: 15-hLO-2 inh, PNC assembly inh, IMPase inh)
O=c1c(-c2cccs2)nc2cnc(Oc3cccc(Cl)c3)nc2n1C1CC1	HPGD inh inconclusive (no result: PNC assembly inh, IMPase inh)
COC(=O)Cn1c(=NC(=O)C(C)C)sc2c(C)cc(C)cc21	IMPase inh inconclusive
